Data from the supplement of paper PMC4466236.
Whole data set: some 33,000 sequences, median “E-score (dimensionless, -0.5 to 0.5)” near -0.058, cut for the highest 2% near 0.35. The full list was thinned out, with the highest values kept by preference.

Tested on: MvaT
Experiment: PBM 8-mer E-score (mean of HK and ME arrays) (E-score (dimensionless, -0.5 to 0.5)); higher = stronger relative binding preference
Protocol: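 Protein binding microarray: GST-tagged full-length MvaT (P. aeruginosa PAO1) bound to two universal double-stranded 60-mer arrays (ME and HK), each with a constant 25-mer primer and a variable 35-mer region covering all 8-mers. The 8-mer E-score (rank-based, range -0.5 to 0.5, >0.45 = specific binding) is the mean of the two arrays.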

| Sequence | PBM 8-mer E-score |
| --- | --- |
| CTTGCCCA | -0.191 |
| CCATATAA | 0.343 |
| AGTCTTAC | 0.0995 |
| AGAAATAA | 0.37 |
| ATATTAAG | 0.446 |
| GCTTATAA | 0.418 |
| ACAATCAC | 0.00599 |
| ATAAATGC | 0.279 |
| ACGTATTG | 0.183 |
| TAAAATAA | 0.438 |
| AATACAGC | 0.247 |
| ACCATTAT | 0.332 |
| AACTAAAA | 0.345 |
| CTATTTGA | 0.229 |
| AAACATAC | 0.284 |
| AAACTTTA | 0.357 |
| ATTATTTA | 0.44 |
| AGTCAGCA | -0.0242 |
| CGATACCC | -0.141 |
| ATAAATCA | 0.295 |
| AAAAACAC | 0.087 |
| ACGGGCCG | -0.277 |
| CGTTTTGC | 0.0694 |
| AACCTCCA | -0.115 |
| ACACGAGT | -0.0299 |

| Sequence | PBM 8-mer E-score |
| --- | --- |
| GTAATTTA | 0.388 |
| ATCAGTGA | -0.0827 |
| TAATTACA | 0.384 |
| ACAGTTAA | 0.299 |
| GCCGACTA | -0.209 |
| TAGAGACA | 0.123 |
| CGTTAAAA | 0.295 |
| GACATTAA | 0.222 |
| ATTATGTC | 0.305 |
| ACTGATAA | 0.209 |
| CTTTAATC | 0.141 |
| ACGTAAAC | -0.0262 |
| ACCAGGAG | -0.239 |
| AAATTAAA | 0.399 |
| AAGGAATG | 0.0374 |
| TAATCTAA | 0.292 |
| GAATGGGC | -0.16 |
| AATTAACA | 0.333 |
| AACAATAT | 0.362 |
| GGAAGTTA | 0.227 |
| AACCGCAA | 0.00741 |
| AAAAGTTC | 0.277 |
| GCTAGGCA | -0.187 |
| CGACTCAA | -0.0083 |
| GATTAATA | 0.446 |

| Sequence | PBM 8-mer E-score |
| --- | --- |
| AATAAAAT | 0.388 |
| ATAAAGTG | 0.228 |
| AACTCGGT | -0.0107 |
| GCGTATTA | 0.193 |
| CGTGGATA | 0.112 |
| GACTTATA | 0.312 |
| CGCGATAA | 0.143 |
| AGATACTA | 0.143 |
| GAATATGA | 0.19 |
| ATCTATTG | 0.082 |
| AATACACG | 0.159 |
| ACTTAGAG | 0.106 |
| AACTAATA | 0.323 |
| ATAGCAGC | 0.0386 |
| AATAACAT | 0.32 |
| CGATTATA | 0.292 |
| CGTTATTA | 0.364 |
| GTTTTTTA | 0.248 |
| CTAGTATC | -0.0351 |
| GGAGTCAA | -0.134 |
| ATATAAAC | 0.433 |
| AACCACCG | -0.0371 |
| TAAATTAA | 0.437 |
| ATATTACG | 0.299 |
| GAGGACTC | -0.279 |

| Sequence | PBM 8-mer E-score |
| --- | --- |
| CCGGGACC | -0.311 |
| CACACCTA | 0.0249 |
| CAAGCAGG | -0.0598 |
| GCTTATAC | 0.166 |
| CGAGTATA | 0.195 |
| GCCAGAAC | -0.0482 |
| TAGTCGGA | -0.0242 |
| AATCAATT | 0.246 |
| AGGCCTAT | -0.235 |
| AAGAAATT | 0.26 |
| CATAATGA | 0.233 |
| GAGGAAAC | -0.144 |
| AATAAAGA | 0.344 |
| ACTATATC | 0.268 |
| CATACGGC | -0.244 |
| AGGGACCC | -0.282 |
| ATAACTTA | 0.429 |
| AATACATA | 0.324 |
| ACTTTTAG | 0.112 |
| CTTTATTC | 0.209 |
| ACTATTCT | 0.208 |
| CCATACGC | -0.202 |
| AAATATTC | 0.363 |
| ACTATAGA | 0.127 |
| CTAATATA | 0.434 |

| Sequence | PBM 8-mer E-score |
| --- | --- |
| CTCTATTC | -0.0516 |
| GAGCCATA | -0.0175 |
| TATACAAA | 0.392 |
| ATGGAGAC | -0.0433 |
| CCTAATGA | -0.254 |
| CATTATGA | 0.214 |
| CACTATTC | 0.0563 |
| CCATATAG | 0.084 |
| AACCATAT | 0.254 |
| GAAATTAC | 0.247 |
| AGTCAGAG | -0.21 |
| ATTAAAAG | 0.393 |
| GACGCTGC | -0.183 |
| GGATTTAA | 0.283 |
| AGGGGCGA | -0.155 |
| TGCTTTAA | 0.094 |
| TAACCTTA | 0.0355 |
| CAAGCGTG | -0.266 |
| ACACTTGC | -0.00708 |
| ATATTCTA | 0.348 |
| TATTTAAA | 0.433 |
| AAGGACCA | -0.154 |
| ATTAAAGG | 0.156 |
| AGCTATAT | 0.328 |
| AATAGTAG | 0.294 |

| Sequence | PBM 8-mer E-score |
| --- | --- |
| ACTACTTA | 0.377 |
| CTATAACC | 0.155 |
| GCCCGCGC | -0.262 |
| CAAATATG | 0.264 |
| CATATCTA | 0.122 |
| GATATACC | 0.178 |
| ATAAAAAT | 0.293 |
| AGCAAGAG | -0.0917 |
| AGTAATTA | 0.421 |
| AACAAGTA | 0.343 |
| AAATTTGA | 0.189 |
| ACATAAAG | 0.101 |
| GGTATAGA | 0.08 |
| AATTACAT | 0.327 |
| GTATTTGA | 0.319 |
| AAACAATT | 0.346 |
| AATACACA | 0.151 |
| AGTAATAT | 0.418 |
| TAGTCACA | 0.0578 |
| GAGAGGCC | -0.32 |
| AAAGTATT | 0.27 |
| TATTTTAA | 0.41 |
| GGTCTGTA | -0.219 |
| GAGGAAGA | -0.133 |
| ATTTACTG | 0.247 |

| Sequence | PBM 8-mer E-score |
| --- | --- |
| AATATGAC | 0.183 |
| CTTAACTA | 0.305 |
| GCCCCCGC | -0.248 |
| GATAATTA | 0.419 |
| GTAATAAC | 0.297 |
| ACATGTAC | 0.243 |
| CGGTACCG | -0.0831 |
| ATACATTA | 0.39 |
| GCGACTCC | -0.217 |
| ATATATCC | 0.38 |
| CTAATAAC | 0.326 |
| CATACTAA | 0.198 |
| AAAATAAC | 0.378 |
| ATGATATC | 0.131 |
| CTTCACTC | -0.239 |
| CAATATAA | 0.404 |
| AAGTATTA | 0.388 |
| AATTAGTC | 0.282 |
| CAAATGTA | 0.0762 |
| AAAACTTC | 0.149 |
| ACTATATG | 0.306 |
| GTTATTTA | 0.395 |
| ATGACTCA | -0.062 |
| CTACGATC | 0.0594 |
| AAACAAAG | 0.192 |

| Sequence | PBM 8-mer E-score |
| --- | --- |
| AAAAAGTC | 0.17 |
| TCTCATAA | 0.0817 |
| CATAGCGA | 0.0278 |
| ACAAATTG | 0.137 |
| CGTTATCA | 0.111 |
| ACTAATAC | 0.247 |
| GAAACAGA | -0.0327 |
| ATCGCCAT | 0.016 |
| CGTAAGAC | -0.107 |
| AAAAATCA | 0.0153 |
| AATTATCC | 0.296 |
| CAGTTGAC | 0.0902 |
| CAATATGG | 0.156 |
| AAAAGAGA | 0.103 |
| ATAAAAGA | 0.263 |
| ATTAATGG | 0.262 |
| AAATCCCC | -0.192 |
| ATTAAACG | 0.284 |
| TAAAGGAA | 0.0516 |
| CACGCTCG | -0.168 |
| GAGATATC | 0.163 |
| ATTATCTC | 0.157 |
| GAGCCGAC | -0.262 |
| ATTATTAC | 0.439 |
| CCATTAAA | 0.329 |

| Sequence | PBM 8-mer E-score |
| --- | --- |
| ATTATACC | 0.337 |
| CTGGCAAC | 0.0118 |
| AGTAATAA | 0.327 |
| GCAACGCA | -0.168 |
| AACTATGT | 0.258 |
| AGTATTTC | 0.207 |
| ACGCTCTC | -0.273 |
| AGTAAATA | 0.361 |
| CTATATCC | 0.123 |
| CGTATAAC | 0.113 |
| ATAACATC | 0.302 |
| TATACATA | 0.389 |
| AGCCGCCT | -0.243 |
| ATTAAACA | 0.391 |
| GATTATTA | 0.391 |
| AACTTACT | 0.335 |
| AGAACTTG | 0.214 |
| AAGAGTGA | 0.00575 |
| ACTTGCAA | 0.123 |
| CATTGTTA | 0.157 |
| AGAGGCTG | -0.304 |
| TATAAGGA | 0.348 |
